Results as given in PubChem BioAssay (NCATS).
Results filed as inconclusive are left out. A number with no mark means an inactive call. Active and inactive are the calls of the source. Calls follow the shape of the dose curve; as a rule, active = well fitted cell-killing curve with a large enough effect; inconclusive = small, poorly fitted or top-dose-only effect, or effect the other way; inactive = flat fitted curve, though single readings scatter.

System: CAOV3
Test: Primary qHTS to identify gynecologic anti-cancer compounds using libraries of approved drugs and bioactive compounds (AID 1345084); also: nearly all actives have a fitted effect of over 55% in size
Conditions: Gynecologic cancer cell panel viability, ATPlite luminescence, 48 h; series mostly up to 57.5 µM; activity change, negative = cytotoxicity: at the top concentration
Source text: National Center for Advancing Translational Sciences [NCATS] Assay Overview: Chemotherapeutic drug responses vary from cancer to cancer and from patient to patient. These variations could be caused by a number of factors including patient genomic background, tumor mutations, tumor heterogeneity, and aspects of drug treatment. Chemotherapeutic drug resistance is also a common issue and can lead to ineffective treatment and patient death. Here we have profiled the cell killing effects of thousands of compounds to characterize the responses in three gynecological cancers, identify cancer-selective compounds, and understand the diversity of responses to these compounds from pan-cancer suppressors to single cell line selective compounds. In this assay, we screened a 7,914 compound drug library that included approved drug and bioactive compounds in six ovarian, three cervical, and […] placental cancer cell lines using the ATPlite assay for cell viability. […] The cervical cancer cell lines included HeLa, Ca Ski, and C-33 A. The placental cancer cell lines included JEG-3. HEK 293T cells were used as the control cell line to determine the selectivity index. ATPlite is a luminescence based assay reliant on the conversion of a luciferase substrate to light in the presence of ATP. As a cytotoxic compound will suppress growth and decrease the number of cells, the concentration of ATP will decrease, and less light signal will be detected in the well.
Assay Protocol Summary: 1,000 cells in 4 uL of media were dispensed into white, solid bottom 1536-well plates using a Multidrop Combi (Thermo Scientific). The Assay plates were incubated for 16 hours at 37 C with 5% CO2 in assay plates, followed by the addition of 23 nL of DMSO or drug dissolved in DMSO. Each compound was assayed in five concentrations (0.092, 0.46, 2.3, 11.5, and 57.5 uM), using the automated Wako 1536 Pin Tool workstation and incubated at 37 C with 5% CO2 48 hours. 4 uL of ATPlite, the ATP monitoring reagent, was then added to the each well of the assay plates using the Multidrop Combi reagent dispenser followed by incubation for 15 minutes at room temperature. The resulting luminescence was measured using the ViewLux plate reader.
% is scaled to controls: 0 for no effect and ±100 for the full control effect; potency is read from the fitted curve at half-maximal effect.

SMILES | activity change, negative = cytotoxicity | Potency
COc1cc2nc(C3CC3)nc(N3CCN(c4ccccc4OC)CC3)c2cc1OC | -0.394% | –
COc1ccc([C@H]2Cc3cccc(O)c3C(=O)O2)cc1OC | 2.58% | –
CC(=O)O[C@H]1C[C@@](O)(C(C)C)[C@@H]2[C@@H](OC(=O)c3ccc(O)cc3)CC(C)=CC[C@@]12C | -28.7% [at 25.3 µM] | –
C=C(C(=O)O)[C@@H]1CC=C(CCC(C)=O)[C@@H](C)CC1 | -5.62% | –
C=C1C(=O)O[C@H]2/C=C(/C)[C@@H](OC(C)=O)C/C=C(\C)C[C@@H](OC(=O)/C(=C/C)COC(=O)/C(=C/C)CO)[C@@H]12 | – | 8.91 µM (active)
CN(C)C(=O)C(=O)c1cn(C)c2cc(Cl)c(C(=O)N3CCC(Cc4ccc(F)cc4)CC3)cc12 | 5.07% | –
CC(C)=CCC[C@](C)(O[C@@H]1O[C@H](CO[C@@H]2OC[C@@H](O)[C@H](O)[C@H]2O)[C@@H](O)[C@H](O)[C@H]1O)[C@H]1CC[C@]2(C)[C@@H]1[C@H](O)C[C@@H]1[C@@]3(C)CC[C@H](O[C@@H]4O[C@H](CO)[C@@H](O)[C@H](O)[C@H]4O)C(C)(C)[C@@H]3CC[C@]12C | -21% [at 25.3 µM] | –
CC(=O)O[C@@H]1C[C@@]2(C)C(CC[C@]3(C)C2CC=C2C4CC(C)(C)CC[C@]4(C(=O)O)CC[C@]23C)C(C)(C)[C@H]1O (stereo not given in full) | 10.9% [at 25.3 µM] | –
CC(C)(C)c1ccc2c(c1)CC[C@H]2NC(=O)Nc1cccc2[nH]ncc12 | -7.82% | –
COc1cc(-c2nc(N[C@H](CO)Cc3ccccc3)ccc2C(=O)NCCOc2ccccc2)cc(OC)c1OC | 26.1% | –
COc1cc(N2CCC(N)CC2)ccc1Nc1ncc(Cl)c(-c2c[nH]c3ccccc23)n1 | – | 22.4 µM (active)
CNC(=O)c1cc(Oc2ccc(NC(=O)c3cccc(C(F)(F)F)c3)cc2)ccn1 | -3.99% | –
O=C(NO)c1ccc(CC(=O)N(CCO)c2ccccc2)cc1 | -0.396% | –
CCNC1(C(N)=O)CCN(c2ncnc3c2nc(-c2ccccc2Cl)n3-c2ccc(Cl)cc2)CC1 | 17.4% | –
CC(C)(C)Oc1ccc(OCC2Cc3ccccc3CN2C(=O)c2cccc3ccccc23)cc1 (stereo not given) | -12.7% | –
COc1c(C)cc(NC(=O)c2nn(Cc3ccc(F)cc3)c3c2CN(C(=O)c2ccc[nH]2)C[C@]3(C)C(N)=O)cc1C | -4.37% [at 11.6 µM] | –
CC1CCCC(O)CCC/C=C/c2cc(OS(=O)(=O)O)cc(O)c2C(=O)O1 (stereo not given) | -6.92% [at 38.5 µM] | –
CC(=O)OC1CC(O)(C(C)C)C2C(OC(=O)c3ccc(O)cc3)C=C(C)C(=O)CC12C (stereo not given) | 7.03% [at 25.3 µM] | –
C=C1C(=O)O[C@@H]2[C@H]1CC[C@H](C)[C@]1(CCC(=O)O1)C2(C)O (stereo not given in full) | 2.42% | –
CCOc1ccc(S(=O)(=O)N2CCCCCC2)c2ccccc12 | 18.5% | –

SMILES | activity change, negative = cytotoxicity | Potency
c1cc(NCCc2c[nH]c3ccccc23)cc(Nc2ccncc2)c1 | -24.8% | –
COc1cc(C2OC(c3ccc(OC)c(OC)c3)C(C)C2C)ccc1O (stereo not given) | -6.09% [at 38.5 µM] | –
C=C1CO[C@@]2(O[C@H]3CC4C5CC=C6C[C@@H](O)C[C@@H](O[C@@H]7OC[C@H](O)[C@H](O[C@@H]8OC[C@@H](O)[C@H](O)[C@H]8O)[C@H]7O[C@@H]7O[C@@H](C)[C@H](OC(C)=O)[C@@H](OC(C)=O)[C@H]7OC(C)=O)[C@]6(C)C5CC[C@]4(C)[C@@H]3[C@@H]2C)[C@@H](O)[C@H]1OC1OC(C)C(O)C(O)C1O (stereo not given in full) | -13% [at 6.55 µM] | –
CC(=O)O[C@@H]1C[C@@]23C[C@@]24CC[C@H](O[C@@H]2OC[C@H](O)[C@H](O)[C@H]2O)C(C)(C)[C@@H]4CC[C@H]3[C@]2(C)[C@@H](O)C34O[C@H](C[C@@H](C)[C@@H]3[C@@]12C)[C@@H](C(C)(C)O)O4 | -3.89% | –
COC1=CC(=O)C=C(C)C12Oc1c(Cl)c(OC)cc(OC)c1C2=O (stereo not given) | 14% [at 38.5 µM] | –
NCCOc1cc(C(=O)Nc2cc(OCCN)c3ccccc3n2)nc(C(=O)Nc2cc(OCCN)c3ccccc3n2)c1 | -2.2% | –
Cn1ncc(Cl)c1-c1cc(C(=O)N[C@H](CN)Cc2cccc(F)c2)sc1Cl | -22.6% | –
CC1(C)CC[C@]2(C(=O)O)CC[C@]3(C)C(=CCC4[C@@]5(C)C[C@@H](O)[C@H](O)C(CO)(CO)C5CC[C@]43C)C2[C@@H]1O (stereo not given in full) | -4.79% [at 25.3 µM] | –
Cc1ccc(-c2ncc[nH]2)cc1NC(=O)c1ccc(OCc2ccccn2)cc1 | -2.06% | –
CC1(C)CC[C@]23CO[C@@]4(CCC5[C@@]6(C)CC[C@H](O[C@@H]7OC[C@H](O[C@@H]8O[C@H](CO)[C@@H](O)[C@H](O)[C@H]8O[C@@H]8OC[C@@H](O)[C@H](O)[C@H]8O)[C@H](O)[C@H]7O)[C@@](C)(CO)C6CC[C@@]5(C)[C@]4(C)CC2=O)[C@@H]3C1 (stereo not given in full) | 7.02% [at 11.6 µM] | –
O=C(NCCCN1CCC2(CC1)OCc1ccccc12)[C@H]1CCCN1Cc1ccccc1 | -9.96% | –
Cc1ccc(N2CCN(CCC3NC(=O)c4ccccc43)CC2)cc1C (stereo not given) | 2.42% | –
COc1cc([C@H]2O[C@H](c3cc(OC)c4c(c3)OCO4)[C@H](C)[C@H]2C)cc(OC)c1OC | -16.7% [at 25.3 µM] | –
O=C(NCc1nc2ccccc2c(=O)n1-c1ccc(F)cc1)Nc1ccc(Cl)c(C(F)(F)F)c1 | -5.99% | –
CC(C)c1ccccc1OC(=O)NCCc1ccc2ccccc2c1 | 3.64% | –
O=C(NO)c1cnc(N2CCN(S(=O)(=O)c3ccc4ccccc4c3)CC2)nc1 | -27.2% [at 25.3 µM] | –
CC1CCCC(O)CC(=O)c2c(O)cc(O)cc2CC(=O)O1 (stereo not given) | -21.8% [at 38.5 µM] | –
C[C@H]1CC[C@@]2(OC1)O[C@H]1CC3[C@@H]4CC[C@@H]5C[C@@H](O[C@@H]6O[C@H](CO)[C@@H](O[C@@H]7O[C@@H](C)[C@H](O)[C@@H](O)[C@H]7O)[C@H](O)[C@H]6O[C@@H]6O[C@H](CO)[C@@H](O)[C@H](O)[C@H]6O)CC[C@]5(C)C4CC[C@]3(C)[C@H]1[C@@H]2C (stereo not given in full) | -14.9% [at 11.6 µM] | –
COc1cc(C#N)ccc1S(=O)(=O)Nc1ccc2c(c1)cc(C)c(=O)n2C | -2.11% | –
COc1ccncc1C(=O)NC(=O)Nc1ccc(-c2ccccc2)c(C(F)(F)F)c1 | 19% | –
